# In the library only some 1.7% were active in any assay of this set; here they are far more common.
# KCNH2 WT inh: qHTS for Inhibitors of KCHN2 3.1: Wildtype qHTS; activity change, % at 1.84 µM; AID 720551, 2013; U2OS, BacMam KCNH2, thallium flux FluxOr; hits give low values; Voltage-gated inwardly rectifying potassium channel KCNH2 (Homo sapiens), Q12809; 340,000 compounds, 0.37% hits;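 active = maximum activity change below -70%; inconclusive = maximum activity change between -70% and -50%; inactive = maximum activity change above -50%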
# Target sequence (Q12809 whole entry, looked up): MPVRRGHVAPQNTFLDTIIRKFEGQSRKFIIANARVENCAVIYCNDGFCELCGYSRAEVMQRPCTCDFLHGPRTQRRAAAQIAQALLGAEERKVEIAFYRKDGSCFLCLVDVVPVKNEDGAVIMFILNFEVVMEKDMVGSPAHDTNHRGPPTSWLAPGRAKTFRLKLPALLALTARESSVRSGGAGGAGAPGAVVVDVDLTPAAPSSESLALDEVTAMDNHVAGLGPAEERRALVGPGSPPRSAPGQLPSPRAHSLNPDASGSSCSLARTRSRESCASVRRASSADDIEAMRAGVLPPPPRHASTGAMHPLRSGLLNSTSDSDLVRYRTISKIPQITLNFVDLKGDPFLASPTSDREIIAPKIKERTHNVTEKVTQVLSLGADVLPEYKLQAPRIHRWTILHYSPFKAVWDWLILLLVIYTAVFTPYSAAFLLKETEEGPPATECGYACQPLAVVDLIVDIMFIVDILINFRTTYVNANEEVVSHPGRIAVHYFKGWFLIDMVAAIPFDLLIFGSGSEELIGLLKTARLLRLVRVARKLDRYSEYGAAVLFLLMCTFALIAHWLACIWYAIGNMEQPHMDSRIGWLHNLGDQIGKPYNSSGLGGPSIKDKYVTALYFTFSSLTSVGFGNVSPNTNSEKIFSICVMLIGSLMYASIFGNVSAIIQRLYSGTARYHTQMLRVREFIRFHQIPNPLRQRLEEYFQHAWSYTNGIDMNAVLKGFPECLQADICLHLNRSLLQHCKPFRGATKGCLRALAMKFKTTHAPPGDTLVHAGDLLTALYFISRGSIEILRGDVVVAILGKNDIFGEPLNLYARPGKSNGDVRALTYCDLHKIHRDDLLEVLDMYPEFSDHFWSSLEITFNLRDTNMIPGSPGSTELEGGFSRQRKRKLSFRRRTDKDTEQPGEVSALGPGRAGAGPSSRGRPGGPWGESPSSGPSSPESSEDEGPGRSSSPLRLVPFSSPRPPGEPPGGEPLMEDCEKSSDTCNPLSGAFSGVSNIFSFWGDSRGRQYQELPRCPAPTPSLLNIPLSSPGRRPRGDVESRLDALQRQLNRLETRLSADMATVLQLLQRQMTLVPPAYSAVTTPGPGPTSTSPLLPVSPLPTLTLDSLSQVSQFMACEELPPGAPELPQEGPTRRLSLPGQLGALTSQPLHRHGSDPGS
#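 U2OS cells transduced with wild-type KCNH2 virus are loaded with FluxOr dye for 45 min, and thallium flux is measured in kinetic reads before and after stimulation buffer. Rate constants are normalized to DMSO controls.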
# RXFP1 antag: qHTS Assay for Antagonists of the Relaxin Receptor RXFP1; Relaxin receptor 1 (Homo sapiens), Q9HBX9; HEK293-RXFP1, relaxin-stimulated cAMP HTRF, 30 min; hits give low values; activity change, negative = inhibition, % at 57.5 µM; 350,000 compounds, 0.59% hits; AID 1259400, 2018;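 active = activity change of -60% or lower, but not beyond a set lower limit; inconclusive = change between -60% and -40%, or beyond the set limit; inactive = change above -40%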
# RXFP1 agonist: qHTS Assay for Agonists of the Relaxin Receptor RXFP1 | Relaxin receptor 1 (Homo sapiens), Q9HBX9 | HEK293T-RXFP1 cAMP TR-FRET, 30 min; response scale: percent of porcine relaxin response, buffer zero | Potency, µM (series often up to 57.5 µM), for the others: top-dose activation, hits mostly activators | 370,000 compounds, 0.3% hits | AID 2676, 2010; active = well fitted activation curve with a large enough effect; inconclusive = small, poorly fitted or top-dose-only effect; also: potency is read from the fitted curve at half-maximal effect; nearly all actives have a fitted effect of over 60% in size
#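 Agonist response is measured as cAMP accumulation in an RXFP1-transfected HEK293T line under PDE4 inhibition. Values are scaled between buffer-only and 29 nM porcine relaxin, and EC50s come from standard Hill equation fits.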
# pAkt inh: HTS Assay for Inhibitors of Akt Phophorylation: Primary Screen; Neuro2A IGF-stimulated pAkt S473 HTRF, 20 min; hits give low values; activity change, % for hits at 50 µM; 360,000 compounds, 0.32% hits; in the data active = activity change below about -80%; inconclusive = mostly about -51% to -80%
#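 Neuro2A cells in DMEM with 0.5% FBS, overnight at 37 deg C, given compound at single 50 µM final, then IGF (6 nM final) for 20 min at 37 deg C. Lysed; phospho-Akt Ser473 by HTRF after 24 h, 665/615 ratio.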
# KCNH2 3.1 block: qHTS for Inhibitors of KCHN2 3.1: Mutant qHTS. Potassium voltage-gated channel subfamily H member 2, brain isoform KCNH2 3.1 (human). U2OS KCNH2 3.1, thallium flux FluxOr; hits give low values. activity change, % (tested at about 1.8 µM). 340,000 compounds, 0.95% hits;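 active = maximum activity change below -70%; inconclusive = maximum activity change from -70% to -50%; inactive = maximum activity change above -50%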;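 also: thallium influx rate constant from kinetic fluorescence after stimulation buffer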
#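 Kinetic fluorescence (2 min after stimulation buffer) measures Tl+ influx through KCNH2 3.1 expressed by viral transduction in U2OS cells; the rate constant is normalized against DMSO controls serving as positive and negative references.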
# * = called active by the depositor; i = inactive; ? = inconclusive; . = no result shown. % is scaled to controls: 0 for no effect and ±100 for the full control effect.
SMILES,KCNH2 WT inh,RXFP1 antag,RXFP1 agonist,pAkt inh,KCNH2 3.1 block
CCCCCCSc1cccc(-c2nc3cc(C)ccn3c2NC2CCCCC2)c1,-9,.,0%,i,-13
COc1ccc(CCNC(=O)C23CN(Cc4ccccc4)CC2C(c2cccc([N+](=O)[O-])c2)=NO3)cc1 (stereo not drawn),-9,.,3%,i,5
Cc1cc(C)c2sc(N(CCCN(C)C)C(=O)c3ccc(Br)s3)nc2c1,-23,-17,5%,i,-82*
COc1ccc(C2N(C(C)=O)CCN2S(=O)(=O)c2ccc(C)cc2)cc1 (stereo not drawn),1,1,-2%,i,5
COc1ccc(CC2(CO)CCN(Cc3cccn3-c3ccccn3)CC2)cc1,?,-13,3%,i,-108*
Cc1ccc(S(=O)(=O)NCCc2c[nH]c3ccccc23)cc1,-2,0,2%,i,4
CCn1c(SCC(=O)NCc2ccco2)nnc1-c1cccs1,9,-1,1%,.,-74*
CCOC(=O)c1cc(CC)sc1NC(=O)c1ccc2c(c1)OCCO2,0,-3,-1%,-113%*,-2
O=S(=O)(N/N=C/c1ccc(N2CCOCC2)cc1)c1ccccc1,4,-5,0%,i,0
CN(C)CCCN(C(=O)COc1ccc(Cl)cc1)c1nc2cc3c(cc2s1)OCCO3,3,-18,-1%,i,-3
CC1(c2nnc(-c3ccccc3)o2)CC(c2cccc(Cl)c2)=NO1 (stereo not drawn),-1,.,-1%,i,-23
CCOc1ccccc1CN1CCNC(=O)C1CC(=O)N(C)Cc1cnccn1 (stereo not drawn),9,-14,0%,i,-115*
CCC[N+](CC#Cc1ccccc1)(CCC)CC(=O)OC,5,7,-1%,i,5
O=C(CN1CCN(Cc2ccccc2)CC1)N/N=C/C=C/c1ccco1,4,-9,4%,i,1
COC(=O)C1(Cc2ccc(O)c(CC3OC3(C)C)c2)OC(=O)C(O)=C1c1ccc(O)cc1 (stereo not drawn),-7,.,0%,i,0
CCOC(=O)C1(CCOc2ccccc2)CCN(Cc2ccc(O)c(Cl)c2)CC1,-4,-6,2%,i,?
C=CCn1cc(CN2CCC(C(=O)Nc3cccc(-c4cccc(Cl)c4)c3)CC2)c(C)n1,-99*,-11,0%,i,-93*
O=S(=O)(c1cccc(-n2cnnn2)c1)N1CCOCC1,-12,14,1%,i,3
Cc1cccc(CC2S/C(=N/N=C/c3ccco3)N(c3ccccc3)C2=O)c1 (stereo not drawn),-8,9,0%,i,-104*
CCCCCNC(=O)C1CCC(Cn2c(=O)c3sccc3n(CC)c2=O)CC1 (stereo not drawn),.,-4,2%,.,.
COc1ccc(NC(=O)c2c(Cl)cnn2C)c(C)c1,-7,5,5%,i,7
Cc1ccccc1-c1noc(-c2ccc(NC3CCCC3)c([N+](=O)[O-])c2)n1,.,.,6%,.,.
CCCCN(C(=O)Cc1ccc(S(=O)(=O)N2CCOCC2)s1)c1c(N)n(CCCC)c(=O)[nH]c1=O,-75*,-5,1%,i,-4
Nn1c(SCC(=O)Nc2cccc(C(F)(F)F)c2)nncc1=O,-17,-1,1%,i,-4
CC[C@@H](C)C(NC(=O)OC(C)(C)C)c1cn([C@@H](CCCCNC(=O)OC(C)(C)C)C(=O)N2CCN(C(=O)OC(C)(C)C)CC2)nn1 (stereo partly drawn),-291*,.,0%,i,-5
SMILES,KCNH2 WT inh,RXFP1 antag,RXFP1 agonist,pAkt inh,KCNH2 3.1 block
C=CCn1c(-c2cccc(Cl)c2)n[nH]c1=S,1,-7,17%,-109%*,2
Cc1ccc(/C=C/C(=O)NCCCN2CCN(CCCNC(=O)/C=C/c3ccc(C)cc3)CC2)cc1,-119*,1,2%,i,-122*
CCOC(=O)C(=CNc1cc(C)nn1-c1ccccc1)C(=O)OCC,-11,-1,1%,i,-1
CCOC(=O)C1(CCOc2ccccc2)CCN(Cc2cc(OC)ccc2OC)CC1,-80*,-29,-1%,i,-88*
COc1ccc(OC)c(C2C=C(C34CC5CC(CC(C5)C3)C4)NC(=S)N2)c1 (stereo not drawn),i,-2,5%,i,?
COc1ccc(-c2csc(Nc3ccccn3)n2)cc1OC,-2,-84*,-1%,i,0
O=C(CCNC(=O)c1ccc(Cl)cc1)NCC(c1ccco1)N1CCCCC1 (stereo not drawn),8,-9,0%,i,13
CCOC(=O)C1=C(C)NC(C)=C(C(=O)OCCNC(=O)c2cccnc2)C1c1cccc([N+](=O)[O-])c1 (stereo not drawn),6,.,-1%,i,-10
Cc1cccc(CSc2ncccc2C(=O)O)c1,-87*,-14,1%,i,5
CSc1nc2c([nH]1)c(=S)n(C)c(=O)n2C,-7,-30,.,i,-6
C=C(CN(C)C)C(=O)c1cc(C)ccc1C,-27,-109*,.,i,-7
Cc1ccc(NC(=O)NCC2CC2(Cl)Cl)cc1 (stereo not drawn),-12,2,-1%,i,-1
Cc1ccc(C=C2C(=O)c3ccccc3C2=O)o1,-2,.,3%,i,-83*
CCc1ccc(OCC(=O)Nc2nnc(-c3ccco3)s2)cc1,-3,-4,14%,i,-9
Cn1c(=O)c(NCCc2ccccc2)c2c3c(cccc31)C(=O)c1ccccc1-2,-70*,8,14%,i,-83*
O=C(Nc1cccc(-c2nc3ccccc3s2)c1)c1ccc2c(c1)OCO2,2,-9,4%,i,10
CNC(=O)c1ccc(CN(C)CC(=O)Nc2ccccc2C(=O)NC2CC2)cc1,6,-4,-1%,i,-72*
CCCCNc1oc(-c2cccs2)nc1S(=O)(=O)c1ccccc1,-1,5,3%,.,-6
CN(Cc1cnn(C)c1)C(=O)CC1C(=O)NCCN1Cc1cccc(Oc2ccccc2)c1 (stereo not drawn),-1,-6,-4%,i,4
COc1ccccc1-c1cc(-c2ccccc2)nc(SC(C(N)=O)c2ccccc2)c1C#N (stereo not drawn),-6,-5,8%,-91%*,-33
O=C1NC[C@H](Cc2ccccc2)N(CC2CCN(CCCC3CCCC3)CC2)C1=O,-130*,.,.,i,-80*
COc1ccc(NC(=O)CN(C)C(=O)CCCN2C(=O)c3cccc4cccc(c34)C2=O)cc1,-8,5,-2%,i,-8
O=[N+]([O-])c1ccc(S(=O)(=O)N2CCN(c3ccnc4cc(Cl)ccc34)CC2)cc1,-124*,10,1%,i,-92*
COc1ccc(-c2ccc(OC)cc2)cc1,-5,-5,0%,i,19
O=C(Nc1cccnc1)C1CC(c2ccccc2O)=NO1 (stereo not drawn),-19,-17,0%,i,7

# Screening results deposited in PubChem BioAssay by National Center for Advancing Translational Sciences (NCATS).
